Screening data as filed in PubChem BioAssay.
Shown is part of a subset that was picked to be rich in hits.
HT1080 IDH1KD tx = HT-1080 IDH1 knockdown cell toxicity (counter line). HT-1080 IDH1 knockdown viability, ATP luminescence, 48 h. AID 686971. 360,000 tested, 2% active. Potency, µM (titrated, usually from 46.1 µM), hits mostly cytotoxic
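HT-1080-IDH1KD cells (IDH1 knocked down), 750/well in RPMI with 5% FBS, treated with compound 48 h at 37 degrees C. Viability by CellTiter-Glo luminescence, normalised to DMSO and no-cell wells; concentration-response curves classed.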
IL-1B inflam inh = inhibitors of inflammasome signaling (IL-1 beta secretion); THP-1 LPS/ATP IL-1B secretion, AlphaLISA, 16 h; stronger effect = lower value; activity change, % at 57.5 µM; 360,000 tested, 4.7% active; in the data active means activity change below about -50%; inconclusive means mostly about -30% to -49%
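THP-1 cells pretreated 1 hr with compounds (up to 57.5 uM final), then stimulated with LPS (250 ng/mL final) plus ATP (1.25 mM final); secreted IL-1B measured by AlphaLISA after 16 hr, decreased signal indicating inhibition.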
DT40 TDP1 no CPT = qHTS for Inhibitors of human tyrosyl-DNA phosphodiesterase 1 (TDP1): qHTS in cells in absence of CPT. DT40 Tdp1-/- hTDP1 cells, no CPT, ATP luminescence, 48 h. Potency, µM (highest dose often 46.2 µM), usual class: inhibitors. 420,000 tested, 15% active. AID 686978, 2013; further: nearly all actives have a fitted effect of over 55% in size
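Luminescent ATP content (CellTiter-Glo) served as the growth readout. Knockout chicken DT40 cells expressing human TDP1 were exposed to compounds without camptothecin for a minimum 48 hr at 37 °C.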
HT1080NT lethal = kills 2HG-producing HT-1080-NT fibrosarcoma cells. HT-1080-NT fibrosarcoma viability, CellTiter-Glo ATP luminescence, 48 h. Potency, µM (series often up to 46.1 µM), usual class: cytotoxic. 360,000 tested, 1.6% active. AID 686970;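 further: NT is the 2HG producing partner of a matched IDH1 knockdown line; nearly all actives have a fitted effect of over 55% in size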
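Toxicity toward the 2HG-producing NT line was scored as %Activity, normalised to DMSO and no-cell wells, from CellTiter-Glo luminescence after 48 hours' treatment.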
ALOX12 inh = ALOX12 (human) lipoxygenase inhibition. P18054. purified 12hLO, xylenol orange hydroperoxide absorbance. Potency, µM (top dose mostly 108 µM), hits mostly inhibitors. 580,000 tested, 1.1% active. AID 1671190
Target sequence (P18054 whole entry, looked up): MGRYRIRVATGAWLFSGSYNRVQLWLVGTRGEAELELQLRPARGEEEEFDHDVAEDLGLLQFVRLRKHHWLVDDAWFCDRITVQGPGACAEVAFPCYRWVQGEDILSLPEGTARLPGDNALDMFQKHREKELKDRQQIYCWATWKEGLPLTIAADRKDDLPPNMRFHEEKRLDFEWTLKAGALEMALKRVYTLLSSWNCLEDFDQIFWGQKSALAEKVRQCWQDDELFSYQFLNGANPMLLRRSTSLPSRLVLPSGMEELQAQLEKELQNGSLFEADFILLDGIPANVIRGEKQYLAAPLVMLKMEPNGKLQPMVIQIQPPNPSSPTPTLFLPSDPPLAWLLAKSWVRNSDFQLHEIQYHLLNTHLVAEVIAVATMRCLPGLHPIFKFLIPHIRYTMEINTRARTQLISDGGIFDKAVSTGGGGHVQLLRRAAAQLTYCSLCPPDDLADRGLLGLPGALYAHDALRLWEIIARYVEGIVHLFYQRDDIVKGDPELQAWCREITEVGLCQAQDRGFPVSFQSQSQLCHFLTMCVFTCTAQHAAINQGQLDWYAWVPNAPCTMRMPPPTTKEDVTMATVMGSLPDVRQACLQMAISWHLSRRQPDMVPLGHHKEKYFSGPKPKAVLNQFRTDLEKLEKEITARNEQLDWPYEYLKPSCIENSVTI
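Purified human 12hLO (150 nM final) in 25 mM Hepes, 0.01% Triton X-100, pH 7.0 was preincubated 15 min at room temperature with compound. Then 40 uM arachidonic acid was added, 30 min. Hydroperoxide was read by Fe-XO absorbance ratio 573/405 nm.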
DT40 TDP1 CPT = DT40-hTDP1 cell growth loss with CPT | chicken DT40 Tdp1-/-;hTDP1 cells + 20 nM CPT, ATP luminescence, 48 h | 420,000 tested, 12% active | AID 686979 | Potency, µM (top dose mostly 46.2 µM), usual class: inhibitors; further: nearly all actives have a fitted effect of over 55% in size
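Chicken DT40 Tdp1-/- cells complemented with human TDP1, 400 cells/well, exposed to compounds plus 20 nM camptothecin for at least 48 h at 37 C; viability read as ATP content by CellTiter-Glo luminescence.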
Of the large screens only hits and unclear results are named; the others gave an inactive call. Unless noted, the call rests on the fitted dose curve; in most records, active means well fitted curve in the direction sought with a large enough effect; inconclusive means small, poorly fitted or top-dose-only effect, or another doubt; inactive means no such curve, though single readings can be large; an effect the other way counts as inactive or inconclusive.

CCOC(=O)c1c(C)[nH]c(C(=O)OCC(=O)NCc2ccc(OC)c(OC)c2)c1C	HT1080 IDH1KD tx inconclusive, DT40 TDP1 no CPT 18µM, DT40 TDP1 CPT 8.2µM
CC(C)(C)c1ccc(CC(=O)N2CCC2(C)C(=O)NS(=O)(=O)Cc2ccccc2)cc1 (centres undefined)	none
CCCCCCCCCC[n+]1cccc2cc(Cl)ccc21	DT40 TDP1 no CPT 1.26µM, DT40 TDP1 CPT 1.26µM (no result: HT1080 IDH1KD tx, IL-1B inflam inh, HT1080NT lethal, ALOX12 inh)
COc1ccccc1NS(=O)(=O)c1ccc(C(=O)N2CCCCCC2)cc1	DT40 TDP1 no CPT 13µM, DT40 TDP1 CPT 18µM
COc1ccc(-c2cc(CNS(=O)(=O)c3ccccc3)on2)cc1	DT40 TDP1 no CPT inconclusive
CCOC(=O)N1CCN(c2nc(-c3ccccc3)c3ccccc3n2)CC1	DT40 TDP1 no CPT 26µM, HT1080NT lethal inconclusive (no result: ALOX12 inh)
CCc1ccc(NC(=O)CSC2=Nc3ccccc3C3=NC(CC(=O)NCc4ccccc4)C(=O)N23)cc1 (centres undefined)	none (no result: HT1080 IDH1KD tx, IL-1B inflam inh, HT1080NT lethal)
O=C(NCC(c1cccnc1)N1CCN(c2ccccc2F)CC1)C(=O)Nc1ccc(F)cc1F (centres undefined)	DT40 TDP1 no CPT 15µM, DT40 TDP1 CPT inconclusive (no result: HT1080 IDH1KD tx, IL-1B inflam inh, HT1080NT lethal)
CC1(C)CC(=O)/C(=C\c2cccc([N+](=O)[O-])c2)C(C)(C)N1	HT1080 IDH1KD tx inconclusive, IL-1B inflam inh -82, DT40 TDP1 no CPT 16µM, DT40 TDP1 CPT inconclusive
COc1ccc(CCNS(=O)(=O)c2ccc(F)c(C(=O)Nc3ccc(Cl)cc3)c2)cc1OC	DT40 TDP1 no CPT 20.6µM, DT40 TDP1 CPT 29.1µM (no result: HT1080 IDH1KD tx, IL-1B inflam inh, HT1080NT lethal)
COc1ccc(C(=O)OCc2ccc(C#N)cc2)c(O)c1	none (no result: HT1080 IDH1KD tx, IL-1B inflam inh, DT40 TDP1 no CPT, HT1080NT lethal, DT40 TDP1 CPT)
O=C(CCc1ccccc1)NC(c1cccs1)c1cc(Cl)c2cccnc2c1O (centres undefined)	HT1080 IDH1KD tx inconclusive, DT40 TDP1 no CPT 4.1µM, HT1080NT lethal inconclusive, DT40 TDP1 CPT 3.7µM
Fc1cc(F)nc(NCc2ccccc2)n1	none
COc1ccccc1N1CCN(C(=O)CSc2ncnc3scc(-c4ccccc4)c23)CC1	DT40 TDP1 no CPT 16µM, DT40 TDP1 CPT inconclusive
COc1cccc(C2NC(=S)NC(C)=C2C(=O)c2ccccc2)c1OC (centres undefined)	HT1080 IDH1KD tx 1.5µM, DT40 TDP1 no CPT 10µM, HT1080NT lethal 2.3µM, ALOX12 inh 45µM, DT40 TDP1 CPT inconclusive
Cc1ccc(C(NC(=O)C2CCCCC2)c2ccccc2)cc1 (centres undefined)	none (no result: HT1080 IDH1KD tx, IL-1B inflam inh, DT40 TDP1 no CPT, HT1080NT lethal, DT40 TDP1 CPT)
CCCN(CCC)C1=CC(=[N+]2CCCC2)CC(C)(C)C1	HT1080 IDH1KD tx 2.3µM, IL-1B inflam inh inconclusive, DT40 TDP1 no CPT 0.13µM, HT1080NT lethal 2.1µM, ALOX12 inh inconclusive, DT40 TDP1 CPT 0.21µM
Cc1cccc(Nc2nnc(-c3cc4ccc(O)cc4oc3=O)s2)c1	none (no result: HT1080 IDH1KD tx, IL-1B inflam inh, DT40 TDP1 no CPT, HT1080NT lethal, DT40 TDP1 CPT)
COC(=O)c1c(F)c(F)c(Oc2ccc(C(C)=O)cc2)c(F)c1F	none (no result: HT1080 IDH1KD tx, IL-1B inflam inh, DT40 TDP1 no CPT, HT1080NT lethal, DT40 TDP1 CPT)
CC(NC(=O)Cc1ccc(-c2ccccc2)cc1)C12CC3CC(CC(C3)C1)C2 (centres undefined)	none (no result: HT1080 IDH1KD tx, IL-1B inflam inh, DT40 TDP1 no CPT, HT1080NT lethal, DT40 TDP1 CPT)
Cc1ccc(S(=O)(=O)N(C)c2ccccc2C(=O)N2CCOCC2)cc1	none
COc1ccccc1C(=O)NCC(=O)N/N=C/c1ccncc1	none
Cc1nnc(N/N=C/c2cc(C)n(-c3ccc(F)cc3)c2C)n1N	HT1080 IDH1KD tx inconclusive, DT40 TDP1 no CPT 16.4µM, HT1080NT lethal 23.1µM, DT40 TDP1 CPT 13µM
COc1cccc(C(=O)N2CCCC(c3noc(COc4ccccc4)n3)C2)c1 (centres undefined)	none (no result: HT1080 IDH1KD tx, IL-1B inflam inh, DT40 TDP1 no CPT, HT1080NT lethal, DT40 TDP1 CPT)
Cc1ccccc1CSc1ncc(CO)n1Cc1ccc(F)cc1	DT40 TDP1 no CPT inconclusive, DT40 TDP1 CPT 18µM (no result: HT1080 IDH1KD tx, IL-1B inflam inh, HT1080NT lethal)
Cc1cc(/C=N/NC(N)=S)c(C)n1-c1ccc(Cl)cc1	DT40 TDP1 no CPT 18.4µM, ALOX12 inh inconclusive, DT40 TDP1 CPT 11.6µM
COc1ccc(NC(=O)C2=C(C)Nc3c(C(=O)Nc4ccc(C)cc4)cnn3C2c2cc(OC)ccc2OC)cc1 (centres undefined)	DT40 TDP1 no CPT inconclusive (no result: HT1080 IDH1KD tx, IL-1B inflam inh, HT1080NT lethal)
c1ccc(CNc2nc(NCc3ccccc3)c3sccc3n2)cc1	HT1080 IDH1KD tx inconclusive, IL-1B inflam inh -73, DT40 TDP1 no CPT 18µM, HT1080NT lethal inconclusive, ALOX12 inh inconclusive, DT40 TDP1 CPT 23µM
